Measurements as given in PubChem BioAssay (Tox21).
Results filed as inconclusive are left out. Values without a mark were called inactive. Calls of active or inactive are those of the source. The call rests on the fitted dose curve.

assay: p53 small molecule agonists, cell-based qHTS assay with rat liver microsomes: qHTS cell viability counter screen (AID 1963580); conditions: p53RE-bla HCT-116 + rat microsomes, ATP viability, 16 h; series mostly up to 66 µM; activity change, negative = cytotoxicity: at the top concentration; further: nearly all actives have a fitted effect of over 45% in size
Text: National Center for Advancing Translational Sciences [NCATS]
Division of Preclinical Innovation [DPI]
U.S. Environmental Protection Agency [EPA]
National Institutes of Environmental Health Sciences [NIEHS]
National Toxicology Program [NTP]
U.S. Food and Drug Administration [FDA]
p53, a tumor suppressor protein, is activated following cellular insult, including DNA damage and other cellular stresses. The activation of p53 regulates cell fate by inducing DNA repair, cell cycle arrest, apoptosis, or cellular senescence. The activation of p53, therefore, is a good indicator of DNA damage and other cellular stresses. The CellSensor p53RE-bla HCT-116 cell line contains a stably integrated beta-lactamase reporter gene under control of the p53 response elements. The activation of the reporter gene under culture conditions can be detected by fluorescence intensity. This cell line was used to screen the Tox21 10K compound library in the condition of presence of rat liver microsomes and to identify agonists that activate the p53 signaling pathway after in vitro metabolic activation (Ooka et al., Archive of Toxicology 96:1975-1987, 2022). The cytotoxicity of the Tox21 compound library against the p53 RE-bla HCT-116 cell line was tested in parallel by measuring the intra cellular ATP content in the same wells.
Tox21 Assay Protocol Summary:
The p53RE-bla cells were dispensed at 4,000cells/3ul/well in 1536-well black-clear bottom plates. After the assay plates were incubated at 37 C, 5% CO2 incubator for 5 hours, 23 nL of compounds dissolved in DMSO, positive controls or DMSO only was transferred to the assay plate. Following compound addition, 3 uL of rat liver microsomes (Molecular Toxicology, Boone, NC) at final concentration of 0.5 mg/mL and 1uL of B-Nicotinamide adenine dinucleotide 2'-phosphate (NADPH) at final concentration of 0.5 mg/mL were transferred to the assay plate. The plates were incubated at 37 C for 16 hours. 1 uL of LiveBLAzer detection mixture was added to each well and the plates were incubated at room temperature in the dark for 2 h. Fluorescence intensity at 460 and 530 nm emission and 405 nm excitation were measured by an Envision plate reader. For cell viability readout that measures cytotoxicity, 4 ul/well of CellTiter-Glo reagent was added into the assay plates using a Flying Reagent Dispenser. After 30 min incubation at room temperature, the luminescence intensity in the plates was measured using a ViewLux plate reader.
On the % scale 0 is the no-effect control and ±100 the full control effect; potency means the concentration at half of the fitted maximal effect.

Point of comparison: `CC1CN(c2ccccc2)NC1=O` (stereo not given), “activity change, negative = cytotoxicity” value 0%. Against it:
- NC(=S)NC(N)=S — lower, -5.08%
- O=Cc1ccccc1S(=O)(=O)O — higher, 6.3%
- CN1CCN(C)CC1 — higher, 0.407%
- CCC(CC)CO — higher, 1.42%
- CCCCN1C(=O)[C@@H]([C@H](O)C2CCCCC2)NC(=O)C12CCN(Cc1ccc(Oc3ccc(C(=O)O)cc3)cc1)CC2 — lower, -1.1%
- CCOC(=O)C1=NN(c2ccccc2)C(=O)C1 — higher, 19.4%
- CCC(Cl)C(Cl)C(Cl)CC(Cl)C(Cl)C(C)Cl (stereo not given) — higher, 0.818%
- C=CCCCCCCC=C — higher, 2%
- CC(C)CO — lower, -1.04%
- CCCCCC/C=C\CCCCCCCC(=O)O — lower, -0.32%
- Nc1ccc([N+](=O)[O-])c(N)c1 — lower, -2.06%
- COc1cc(Cl)c(OC)cc1N — lower, -14.3%
- CCCCC(CC)C(=O)OCCOCCOCCOCCOC(=O)C(CC)CCCC (stereo not given) — lower, -2.95%
- N#Cc1ccccc1C#N — higher, 0.524%
- NCCCN1CCOCC1 — lower, -10.9%
- NC(=O)N(O)[C@@H]1COc2cc(OCc3ccccc3)ccc21 — higher, 1.02%
- N#Cc1ccccc1O — lower, -19.3%
- Cc1cc(-c2ccc(N=Nc3cc(S(=O)(=O)O)c4ccccc4c3N)c(C)c2)ccc1N=Nc1cc(S(=O)(=O)O)c2ccccc2c1N — lower, -1.92%
- CCOC(=O)CC(=O)C(=O)OCC — lower, -11.8%
- CC1=CCCC(C)(C)C12CCC(C)O2 (stereo not given) — higher, 12%
- C=CC(=C)CCCC(C)(C)OC(C)=O — higher, 0.071%
- C[C@@H](Oc1ccc(CNC(=O)c2cccnc2Oc2ccc3c(c2)OCO3)c(F)c1)C(=O)O — lower, -3.59%
- OCCCS — higher, 0.312%
- COC(OC)(C(=O)c1ccccc1)c1ccccc1 — lower, -18.9%

In the case of `Cc1c2ccccc2c(C)c2c1ccc1ccccc12`, the Potency is reported as “inactive”.
With `CCCc1c(OCCCOc2ccc(OCC(=O)O)cc2)ccc(C(C)=O)c1O` the Potency was 40.8 µM (active).
In the case of `Cc1c(C(=O)O)c(O)cc2c1C(=O)c1c(O)c([C@@H]3O[C@H](CO)[C@@H](O)[C@H](O)[C@H]3O)c(O)c(O)c1C2=O`, the Potency is reported as “inactive”.
In the case of `CCc1ccc(C(c2ccc(CC)cc2)C(Cl)Cl)cc1`, the Potency is reported as “inactive”.

Point of comparison: `COc1nccnc1NS(=O)(=O)c1ccc(N)cc1`, “activity change, negative = cytotoxicity” value 0.754% [at 30.3 µM]. Against it:
- CCN(CC)CCNC(=O)COc1ccc(OC)cc1 — lower, -6% [at 30.3 µM]
- CNCC[C@H](Oc1cccc2ccccc12)c1cccs1 — higher, 0.848% [at 30.3 µM]
- CS(=O)(=O)CCNCc1ccc(-c2ccc3ncnc(Nc4ccc(OCc5cccc(F)c5)c(Cl)c4)c3c2)o1 — lower, -3.67% [at 30.3 µM]
- CCC(C(=O)NC(=O)NC(C)=O)c1ccccc1 (stereo not given) — lower, -0.633% [at 30.3 µM]
- CC(C)NCC(O)COc1ccc(CCOCC2CC2)cc1 (stereo not given) — lower, -5.22% [at 30.3 µM]
- Clc1cc(Cl)c2c(c1)N=C1CCCCCN1C2 — lower, -8.89% [at 30.3 µM]
- CCCCCCCC/C=C\CCCCCCCC(=O)NCc1ccc(O)c(OC)c1 — higher, 4.87% [at 30.3 µM]
- CN1CCCN=C1/C=C/c1cccs1 — lower, -0.419% [at 30.3 µM]
- CN(C)CC/C=C1\c2ccccc2Sc2ccc(Cl)cc21 — lower, -2.43% [at 30.3 µM]

`Cc1cc(=O)c2c(O)c3c(O)cc(=O)c4c3c3c(cc(O)c1c23)C(C)(C)C=4O` showed an activity change, negative = cytotoxicity of -8.38% [at 13.5 µM].
